The values that follow come from PubChem BioAssay.

For orientation: inhibition means the drop in the measured response relative to a control, in per cent.

Calls of active or inactive are those of the source.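 How the source made its calls, unless noted: active means fluorescence slope higher than the sample average by over 3 SD (cut at about -0.22 in these data, passing the limit was not always enough); inactive means the rest.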

Test [1] in a line: inhibitors of TNFa-induced NFkB p65 translocation, primary screen, imaging, HUVEC, MLSMR starter and 10KST1 sets (AID 438;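 active means inhibition above 20% together with a positive visual image hit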;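 further: compound added about 3h40 before a 20 min TNFalpha stimulation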;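 on inhibition: signal is the nuclear over cytoplasmic p65 intensity ratio per well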). The following applies: HUVEC TNFa-induced p65 nuclear translocation; cell count: measured here: nuclei count (cytotoxicity indicator), at 2.08 µM; inhibition: at 2 µM, stronger effect = higher value, 0% TNFa-plus-vehicle, 100% no-TNFa wells.
Test [2] in a line: inhibitors of mutant huntingtin aggregation, primary screen, imaging, exon1htt(103Q)mCFP cells, high-content imaging (AID 483;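 active means visual image review flags a hit and inhibition of aggregation exceeds 20%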;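 further: compound exposure lasted 3 days before fixation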;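 on nuclei count: percent of the per-plate median nuclei count of sample wells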). The following applies: exon1htt(103Q)mCFP cell line, aggregate imaging, at 2 µM; inhibition of aggregation: stronger effect = higher value; nuclei count: measured here: cell count, toxicity.
Test [3] is described as follows: inhibitors of E-selectin induction by TNFa, primary screen, imaging, HUVEC, immunofluorescence, MLSMR starter and 10KST1 sets (AID 487;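 active means visually confirmed hit in the image check and inhibition above 20%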;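 on inhibition: signal is fraction of cell area covered by stained E-selectin grains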;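 on nuclei count: 100% = median nuclei count of all wells on the same plate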). The following applies: HUVEC TNFalpha-induced E-selectin immunofluorescence imaging, at 2 µM; inhibition: stronger effect = higher value; nuclei count: measured here: cell number, toxicity.
Test [4] has as its target Voltage-gated potassium channel subunit beta-2 (Rattus norvegicus) (UniProt P62483). The experiment in a line: KvBeta enzyme negative modulators, primary screen, biochemical, NADPH fluorescence (AID 622).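 Further: slope of raw intensity against log time taken from 70 to 1610 s.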 The following applies: recombinant KvBeta, 4-cyanobenzaldehyde reduction, at 10 µM, stronger effect = higher value.
Test [5] has the same target. Description: KvBeta positive modulators, primary screen, biochemical, NADPH fluorescence (AID 623;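 active means NADPH fluorescence slope more negative than the mean of all samples by about 3 SD, 99.7% confidence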;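 further: fluorescence intensity change per second fitted from 20 to 320 s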). The following applies: Recombinant KvBeta, NADPH fluorescence decrease slope, 10 min; at 10 µM; stronger effect = lower value.
The target in test [6] is Alpha-2C adrenergic receptor (Homo sapiens) (UniProt P18825). Description: modulators of alpha2C/GIRK thallium flux, primary screen, cell-based, HEK293 alpha2C/GIRK1/2 (AID 624;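 active means fluorescence slope after compound addition differing from the mean of all screened samples at 99.7% confidence, in either direction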;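 further: slope of fluorescence ratio to pre-addition baseline per second over 15 to 24 s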). The following applies: thallium flux BTC fluorescence, at 10 µM, actives lie on both sides.
Sequence of Alpha-2C adrenergic receptor (Homo sapiens) (P18825 whole entry, looked up): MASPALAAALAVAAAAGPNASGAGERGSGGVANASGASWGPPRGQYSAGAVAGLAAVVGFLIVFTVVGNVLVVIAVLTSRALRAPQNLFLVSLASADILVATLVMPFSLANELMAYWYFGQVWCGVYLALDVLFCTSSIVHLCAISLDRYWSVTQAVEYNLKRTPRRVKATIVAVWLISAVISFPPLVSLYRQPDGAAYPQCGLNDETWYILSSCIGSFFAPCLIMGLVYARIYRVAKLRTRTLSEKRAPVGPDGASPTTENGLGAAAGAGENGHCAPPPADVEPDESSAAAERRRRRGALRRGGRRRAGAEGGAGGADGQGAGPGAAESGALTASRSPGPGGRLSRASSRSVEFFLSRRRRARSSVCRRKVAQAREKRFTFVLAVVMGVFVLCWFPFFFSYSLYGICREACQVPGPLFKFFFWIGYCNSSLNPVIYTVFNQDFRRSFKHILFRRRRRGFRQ
The nature of test [7]: inhibitors of Sendai virus-induced IRF3 signaling, primary screen, TLR/RLR signaling modifier project, cell-based, Sendai virus stimulus, luciferase, 10K MLSCN set (AID 602276;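 active means inhibition at or above 50% at 10 µM; inactive means inhibition below 50%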;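 further: firefly luciferase from ISG56 promoter only with Renilla not read in this screen; 0% = Sendai virus plus DMSO and 100% = medium plus DMSO without virus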). The following applies: HEK293 RL24 IRF3 luciferase reporter, at 10 µM, stronger effect = higher value.
Test [8] can be described thus: inhibitors of poly I:C-induced TLR3 signaling, primary screen, cell-based, poly I:C stimulus, luciferase, 10K MLSCN set (AID 602277;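 active means inhibition of the reporter signal at or above 50%; inactive means inhibition below 50%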). The conditions noted are these: HEK293-TLR3 RL24 IRF3 luciferase reporter, at 10 µM, stronger effect = higher value.

Sequence of Voltage-gated potassium channel subunit beta-2 (Rattus norvegicus) (P62483 whole entry, looked up): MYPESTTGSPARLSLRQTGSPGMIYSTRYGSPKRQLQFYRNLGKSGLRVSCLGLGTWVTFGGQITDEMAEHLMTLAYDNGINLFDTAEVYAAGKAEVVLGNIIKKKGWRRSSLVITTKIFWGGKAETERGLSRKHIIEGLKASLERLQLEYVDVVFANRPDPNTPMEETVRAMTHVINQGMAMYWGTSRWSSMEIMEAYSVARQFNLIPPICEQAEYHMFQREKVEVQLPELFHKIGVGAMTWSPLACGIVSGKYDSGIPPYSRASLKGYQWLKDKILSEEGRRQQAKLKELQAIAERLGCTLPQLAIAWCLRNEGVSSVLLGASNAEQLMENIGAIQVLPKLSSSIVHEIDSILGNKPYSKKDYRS

Consider `Cc1ccc(S(=O)(=O)NCCSc2nnnn2-c2ccc(C(N)=O)cc2)cc1`, for which, in test [1], the cell count worked out at 650. Also, the inhibition in test [1] was -2.6% (inactive); in test [3], -14.3% (inactive); in test [7] it was -0.501% (inactive); in test [8] it was 12.6% (inactive). Moreover, the inhibition of aggregation in test [2] was 2.1% (inactive). The nuclei count was determined as 115% in test [2] and 111% in test [3]. The fluorescence slope in test [4] was -0.564 (inactive). Further, in test [5], the NADPH fluorescence slope is 4.8e-06 (inactive). For the same compound, the slope in test [6] is 0.00721 (inactive).
With `CCCn1c(SCC(=O)NCc2ccco2)nc2c1c(=O)n(C)c(=O)n2C`, the cell count in test [1] is 433. Moreover, the inhibition in test [1] was -9.2% (inactive); in test [3] it was -144% (inactive); in test [7] it was 16.6% (inactive); in test [8], 10.9% (inactive). Further, the inhibition of aggregation in test [2] is 16.5% (inactive). In addition, the nuclei count came out at 104% in test [2] and 160% in test [3]. Also, the fluorescence slope in test [4] is -0.379 (inactive). In test [5], the NADPH fluorescence slope was -4.1e-05 (inactive). Besides, the slope in test [6] was 0.0049 (inactive).
Regarding `Cc1ccc(-n2c(SCC3CCCCO3)nnc2-c2ccco2)cc1` (centres undefined), in test [1], the cell count worked out at 573. Moreover, the inhibition in test [1] is 0.5% (inactive); in test [3], -17.5% (inactive); in test [7] it was 20.5% (inactive); in test [8], 25.2% (inactive). In addition, the inhibition of aggregation in test [2] was 7.5% (inactive). Besides, the nuclei count was 86.9% in test [2] and 102% in test [3]. Also, the fluorescence slope in test [4] was -0.413 (inactive). In addition, the NADPH fluorescence slope in test [5] was -4.4e-05 (inactive). The slope in test [6] was 0.00422 (inactive).
For the compound `COC1CCCCC1NS(=O)(=O)c1ccccc1` (centres undefined), the cell count in test [1] amounted to 317. Moreover, the inhibition in test [1] is 1.4% (inactive); in test [3] it was 19.4% (inactive); in test [7] it was 11.1% (inactive); in test [8] it was 27.4% (inactive). For the same compound, in test [2], the inhibition of aggregation was 12.2% (inactive). The nuclei count in test [2] was determined as 113%; in test [3], 114%. Besides, the fluorescence slope in test [4] is -0.312 (inactive). Moreover, the NADPH fluorescence slope in test [5] is -3.1e-06 (inactive). Besides, the slope in test [6] was 0.00597 (inactive).
With `CC1CN(c2nc3ccccc3nc2C(C#N)C(=O)OC2CCCCC2)CC(C)O1` (centres undefined), the cell count in test [1] came to 382. The inhibition in test [1] is -6.2% (inactive); in test [3] it was -12.3% (inactive); in test [7], 15.1% (inactive); in test [8] it was 22.4% (inactive). The inhibition of aggregation in test [2] was -28.8% (inactive). Besides, the nuclei count in test [2] is 116%; in test [3], 111%. Also, in test [4], the fluorescence slope was -0.364 (inactive). The NADPH fluorescence slope in test [5] is 2.4e-05 (inactive). Further, in test [6], the slope is 0.0019 (active).
In the case of `c1ccc(-c2nc3ccccc3nc2-c2ccccn2)nc1`, in test [1], the cell count came out at 746. Further, the inhibition in test [1] is -8.5% (inactive); in test [3] it was -17.4% (inactive); in test [7] it was 11.1% (inactive); in test [8] it was 14.2% (inactive). Moreover, the inhibition of aggregation in test [2] is 4.8% (inactive). The nuclei count in test [2] came to 93.9%; in test [3], 118%. The fluorescence slope in test [4] is -0.491 (inactive). In addition, the NADPH fluorescence slope in test [5] was -3.4e-05 (inactive). For the same compound, in test [6], the slope was 0.0056 (inactive).
Take `COc1ccc(CNC(=O)CCc2nc(-c3ccccc3F)no2)c(OC)c1`: the cell count in test [1] was 354. In addition, the inhibition in test [1] was 1.7% (inactive); in test [3], 37.2% (inactive); in test [7] it was 8.05% (inactive); in test [8], 0.538% (inactive). The inhibition of aggregation in test [2] was 19.9% (inactive). Besides, the nuclei count was 98% in test [2] and 86.3% in test [3]. In addition, in test [4], the fluorescence slope is -0.378 (inactive). The NADPH fluorescence slope in test [5] is -2e-05 (inactive). Also, the slope in test [6] is 0.00384 (inactive).
Consider `Cn1c(=O)oc2cc(S(=O)(=O)N3CCCC(C(=O)NCC4COc5ccccc5O4)C3)ccc21` (centres undefined), for which, in test [1], the cell count turned out to be 751. In addition, the inhibition in test [1] is -1.9% (inactive); in test [3] it was -40.9% (inactive); in test [7], -12.4% (inactive); in test [8], -5.33% (inactive). The inhibition of aggregation in test [2] was -6.6% (inactive). Also, the nuclei count was 105% in test [2] and 124% in test [3]. Besides, the fluorescence slope in test [4] was -0.575 (inactive). In addition, in test [5], the NADPH fluorescence slope was 1.7e-05 (inactive). The slope in test [6] was 0.00726 (inactive).
Consider `COc1ccc(CCNc2oc(-c3ccccc3OC)nc2C#N)cc1`, for which the cell count in test [1] turned out to be 216. In addition, the inhibition is -4.3% (inactive) in test [1], -19.1% (inactive) in test [3], -0.337% (inactive) in test [7] and 12.4% (inactive) in test [8]. Also, the inhibition of aggregation in test [2] is 4% (inactive). The results for the nuclei count in test [2] and in test [3] were 86.1% and 88.6%, respectively. For the same compound, the fluorescence slope in test [4] is -0.413 (inactive). The NADPH fluorescence slope in test [5] was 2.3e-05 (inactive). Further, the slope in test [6] is 0.00318 (inactive).
`COc1ccc(NC(=O)CC2Oc3ccccc3NC2=O)cc1` (centres undefined): in test [1], the cell count is 560. For the same compound, the inhibition was 8.3% (inactive) in test [1], -48.1% (inactive) in test [3], 4.81% (inactive) in test [7] and 31.8% (inactive) in test [8]. In test [2], the inhibition of aggregation was -0.3% (inactive). Also, the nuclei count was determined as 92.4% in test [2] and 122% in test [3]. Further, the fluorescence slope in test [4] is -0.556 (inactive). For the same compound, in test [5], the NADPH fluorescence slope is -3.2e-05 (inactive). Besides, the slope in test [6] is 0.00626 (inactive).
Consider `Cn1c(=O)c2c(nc(CN3CCN(c4ccccc4F)CC3)n2CCN2CCOCC2)n(C)c1=O`, for which, in test [1], the cell count is 317. For the same compound, the inhibition was -6.9% (inactive) in test [1], -26.9% (inactive) in test [3], 17.6% (inactive) in test [7] and 17.1% (inactive) in test [8]. Besides, in test [2], the inhibition of aggregation was 13.3% (inactive). Besides, the nuclei count amounted to 114% in test [2] and 107% in test [3]. Moreover, in test [4], the fluorescence slope is -0.288 (inactive). Further, the NADPH fluorescence slope in test [5] is -2.7e-05 (inactive). The slope in test [6] was 0.00647 (inactive).
As for `CCOc1ccccc1-n1nnnc1SCC(=O)Nc1cc2oc3ccccc3c2cc1OC`, the cell count in test [1] was 374. Besides, the inhibition in test [1] is -2.9% (inactive); in test [3] it was -108% (inactive); in test [7], -7.46% (inactive); in test [8] it was 15.7% (inactive). For the same compound, the inhibition of aggregation in test [2] is 4.8% (inactive). Besides, the values for the nuclei count in test [2] and in test [3] were 99.1% and 118%, respectively. Besides, in test [4], the fluorescence slope is -0.568 (inactive). Also, the NADPH fluorescence slope in test [5] is 2.4e-05 (inactive). Further, in test [6], the slope was 0.00931 (inactive).
Consider `CC(=O)Nc1ccc(NC(=O)c2cc(C)nn2-c2ccccc2)cc1`, for which the cell count in test [1] is 687. The inhibition was -6.1% (inactive) in test [1], -36.4% (inactive) in test [3], -3.81% (inactive) in test [7] and 0.294% (inactive) in test [8]. For the same compound, in test [2], the inhibition of aggregation was -15.3% (inactive). Besides, the nuclei count in test [2] is 112%; in test [3] it was 129%. Moreover, the fluorescence slope in test [4] was -0.539 (inactive). Further, the NADPH fluorescence slope in test [5] was -1.7e-06 (inactive). In addition, in test [6], the slope is 0.00394 (inactive).
`CC(C)C(=O)Nc1ccc(-c2nc3cccnc3o2)cc1`: the cell count in test [1] worked out at 413. The inhibition in test [1] was 6.7% (inactive); in test [3], 23.3% (inactive); in test [7], -33.7% (inactive); in test [8], -147% (inactive). The inhibition of aggregation in test [2] is 12.8% (inactive). The nuclei count is 109% in test [2] and 107% in test [3]. For the same compound, the fluorescence slope in test [4] was -0.262 (inactive). Moreover, the NADPH fluorescence slope in test [5] is 4.8e-06 (inactive). For the same compound, the slope in test [6] is 0.0065 (inactive).
